# Measured values reported in the supplement of paper PMC8728848.
# The sample as a whole holds a higher share of the strongest signals than the screen did.
# B1: PVL (Psathyrella velutina), Q309D1_9AGAR (protein)
# chain: MSVVVISQALPVPTRIPGVADLVGFGNGGVYIIRNSLLIQVVKVINNFGYDAGGWRVEKHVRLLADTTGDNQPDVVGFGENGVWISTNNGNNTFVDPPKMVLANFAYAAGGWRVEKHIRFMADLRKTGRADIVGFGDGGIYISRNNGGGQFAPAQLALNNFGYAQGWRLDRHLRFLADVTGDGLLDVVGFGENQVYIARNSGNGTFQPAQAVVNNFCIGAGGWTISAHPRVVADLTGDRKADILGFGVAGVYTSLNNGNGTFGAVNLVLKDFGVNSGWRVEKHVRCVSSLTNKKVGDIIGFGDAGVYVALNNGNGTFGPVKRVIDNFGYNQGWRVDKHPRFVVDLTGDGCADIVGFGENSVWACMNKGDGTFGPIMKLIDDMTVSKGWTLQKTVRYAANLYL
# Key:
# Test in all cases: glycan array binding signal (z-score within array); higher = stronger binding
# Details in all cases: glycan notation: IUPAC condensed, linker removed
# [1] = target: GlcNAc(b1-3)Gal(b1-4)Glc
# Method in brief: (§1)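 Columns mapping to the same glycan were averaged after glycan names were converted to IUPAC-condensed notation. The data come from 3228 arrays in the Consortium for Functional Glycomics database, limited to those with an available protein sequence. Binding is reported as a within-array Z-score averaged across arrays of one protein sequence and across linkers.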
# [2] = target: GlcNAc(b1-3)Gal(b1-4)GlcNAc(b1-2)Man(a1-3)[GlcNAc(b1-3)Gal(b1-4)GlcNAc(b1-2)Man(a1-6)]Man(b1-4)GlcNAc(b1-4)[Fuc(a1-6)]GlcNAc
# Method in brief: as §1
# [3] = target: GlcNAc(b1-3)Gal(b1-4)GlcNAc(b1-3)Gal(b1-4)GlcNAc
# Method in brief: as §1
# [4] = target: GlcNAc(b1-3)Gal(b1-4)GlcNAc(b1-3)Gal(b1-4)GlcNAc(b1-2)Man(a1-3)[GlcNAc(b1-3)Gal(b1-4)GlcNAc(b1-3)Gal(b1-4)GlcNAc(b1-2)Man(a1-6)]Man(b1-4)GlcNAc(b1-4)GlcNAc
# Method in brief: as §1
# [5] = target: GlcNAc(b1-3)Gal(b1-4)GlcNAc(b1-3)Gal(b1-4)GlcNAc(b1-2)Man(a1-3)[GlcNAc(b1-3)Gal(b1-4)GlcNAc(b1-3)Gal(b1-4)GlcNAc(b1-2)Man(a1-6)]Man(b1-4)GlcNAc(b1-4)[Fuc(a1-6)]GlcNAc
# Method in brief: as §1
# [6] = target: GlcNAc(b1-3)Gal(b1-4)GlcNAc(b1-3)Gal(b1-4)GlcNAc(b1-2)[GlcNAc(b1-3)Gal(b1-4)GlcNAc(b1-3)Gal(b1-4)GlcNAc(b1-6)]Man(a1-6)[GlcNAc(b1-3)Gal(b1-4)GlcNAc(b1-3)Gal(b1-4)GlcNAc(b1-2)Man(a1-3)]Man(b1-4)GlcNAc(b1-4)[Fuc(a1-6)]GlcNAc
# Method in brief: as §1
# [7] = target: GlcNAc(b1-3)Gal(b1-4)GlcNAc(b1-3)Gal(b1-4)GlcNAc(b1-3)Gal(b1-4)GlcNAc(b1-2)Man(a1-3)[GlcNAc(b1-3)Gal(b1-4)GlcNAc(b1-3)Gal(b1-4)GlcNAc(b1-3)Gal(b1-4)GlcNAc(b1-2)Man(a1-6)]Man(b1-4)GlcNAc(b1-4)GlcNAc
# Method in brief: as §1
# [8] = target: GlcNAc(b1-3)Gal(b1-4)GlcNAc(b1-3)Gal(b1-4)GlcNAc(b1-3)Gal(b1-4)GlcNAc(b1-2)Man(a1-3)[GlcNAc(b1-3)Gal(b1-4)GlcNAc(b1-3)Gal(b1-4)GlcNAc(b1-3)Gal(b1-4)GlcNAc(b1-2)Man(a1-6)]Man(b1-4)GlcNAc(b1-4)[Fuc(a1-6)]GlcNAc
# Method in brief: as §1
# [9] = target: GlcNAc(b1-3)Gal(b1-4)GlcNAc(b1-3)Gal(b1-4)GlcNAc(b1-3)Gal(b1-4)GlcNAc(b1-2)[GlcNAc(b1-3)Gal(b1-4)GlcNAc(b1-3)Gal(b1-4)GlcNAc(b1-3)Gal(b1-4)GlcNAc(b1-6)]Man(a1-6)[GlcNAc(b1-3)Gal(b1-4)GlcNAc(b1-3)Gal(b1-4)GlcNAc(b1-3)Gal(b1-4)GlcNAc(b1-2)Man(a1-3)]Man(b1-4)GlcNAc(b1-4)[Fuc(a1-6)]GlcNAc
# Method in brief: as §1
# [10] = target: GlcNAc(b1-3)Gal(b1-4)GlcNAc(b1-3)Gal(b1-4)GlcNAc(b1-3)Gal(b1-4)GlcNAc(b1-3)Gal(b1-4)GlcNAc(b1-2)Man(a1-3)[GlcNAc(b1-3)Gal(b1-4)GlcNAc(b1-3)Gal(b1-4)GlcNAc(b1-3)Gal(b1-4)GlcNAc(b1-3)Gal(b1-4)GlcNAc(b1-2)Man(a1-6)]Man(b1-4)GlcNAc(b1-4)GlcNAc
# Method in brief: as §1
# [11] = target: GlcNAc(b1-3)Gal(b1-4)GlcNAc(b1-3)Gal(b1-4)GlcNAc(b1-3)Gal(b1-4)GlcNAc(b1-3)Gal(b1-4)GlcNAc(b1-2)Man(a1-3)[GlcNAc(b1-3)Gal(b1-4)GlcNAc(b1-3)Gal(b1-4)GlcNAc(b1-3)Gal(b1-4)GlcNAc(b1-3)Gal(b1-4)GlcNAc(b1-2)Man(a1-6)]Man(b1-4)GlcNAc(b1-4)[Fuc(a1-6)]GlcNAc
# Method in brief: as §1
# [12] = target: GlcNAc(b1-3)Gal(b1-4)GlcNAc(b1-3)Gal(b1-4)GlcNAc(b1-3)Gal(b1-4)GlcNAc(b1-3)Gal(b1-4)GlcNAc(b1-2)[GlcNAc(b1-3)Gal(b1-4)GlcNAc(b1-3)Gal(b1-4)GlcNAc(b1-3)Gal(b1-4)GlcNAc(b1-3)Gal(b1-4)GlcNAc(b1-6)]Man(a1-6)[GlcNAc(b1-3)Gal(b1-4)GlcNAc(b1-3)Gal(b1-4)GlcNAc(b1-3)Gal(b1-4)GlcNAc(b1-3)Gal(b1-4)GlcNAc(b1-2)Man(a1-3)]Man(b1-4)GlcNAc(b1-4)[Fuc(a1-6)]GlcNAc
# Method in brief: as §1
# [13] = target: GlcNAc(b1-3)Gal(b1-4)GlcNAc(b1-6)[GlcNAc(b1-3)Gal(b1-3)]GalNAc
# Method in brief: as §1
# [14] = target: GlcNAc(b1-3)[GlcNAc(b1-6)]GalNAc
# Method in brief: as §1
# [15] = target: GlcNAc(b1-4)GlcNAc(b1-4)GlcNAc(b1-4)GlcNAc(b1-4)GlcNAc(b1-4)GlcNAc
# Method in brief: as §1
# [16] = target: GlcNAc(b1-6)Gal(b1-4)GlcNAc
# Method in brief: as §1
# [17] = target: Kdn(a2-3)Gal(b1-4)[Fuc(a1-3)]GlcNAc
# Method in brief: as §1
# [18] = target: Neu5Ac(a2-3)Gal
# Method in brief: as §1
# [19] = target: Neu5Ac(a2-3)Gal(b1-4)GlcNAc(b1-2)Man
# Method in brief: as §1
# [20] = target: Neu5Ac(a2-3)Gal(b1-4)GlcNAc(b1-2)[Neu5Ac(a2-3)Gal(b1-4)GlcNAc(b1-4)]Man(a1-3)[GlcNAc(b1-4)][Neu5Ac(a2-3)Gal(b1-4)GlcNAc(b1-2)[Neu5Ac(a2-3)Gal(b1-4)GlcNAc(b1-6)]Man(a1-6)]Man(b1-4)GlcNAc(b1-4)GlcNAc
# Method in brief: as §1
# [21] = target: Neu5Ac(a2-3)Gal(b1-4)[Fuc(a1-3)]GlcNAc(b1-3)Gal(b1-4)[Fuc(a1-3)]GlcNAc(b1-3)Gal(b1-4)[Fuc(a1-3)]GlcNAc
# Method in brief: as §1
# [22] = target: Neu5Ac(a2-3)GalNAc(b1-4)GlcNAc
# Method in brief: as §1
# [23] = target: Neu5Ac(a2-6)Gal(b1-4)GlcNAc(b1-2)Man(a1-3)[Gal(b1-4)GlcNAc(b1-2)Man(a1-6)]Man(b1-4)GlcNAc(b1-4)GlcNAc
# Method in brief: as §1
# [24] = target: Neu5Ac(a2-6)Gal(b1-4)GlcNAc(b1-2)Man(a1-3)[Man(a1-6)]Man(b1-4)GlcNAc(b1-4)GlcNAc
# Method in brief: as §1
binder,measurement,setting,value
B1,glycan array binding signal (z-score),[1],4.07
same,glycan array binding signal (z-score),[2],3.27
same,glycan array binding signal (z-score),[3],4.46
same,glycan array binding signal (z-score),[4],3.34
same,glycan array binding signal (z-score),[5],4.03
same,glycan array binding signal (z-score),[6],4.69
same,glycan array binding signal (z-score),[7],4.58
same,glycan array binding signal (z-score),[8],4.34
same,glycan array binding signal (z-score),[9],5.13
same,glycan array binding signal (z-score),[10],4.45
same,glycan array binding signal (z-score),[11],4.27
same,glycan array binding signal (z-score),[12],5.12
same,glycan array binding signal (z-score),[13],2.71
same,glycan array binding signal (z-score),[14],1.1
same,glycan array binding signal (z-score),[15],0.53
same,glycan array binding signal (z-score),[16],0.714
same,glycan array binding signal (z-score),[17],-0.363
same,glycan array binding signal (z-score),[18],-0.341
same,glycan array binding signal (z-score),[19],-0.35
same,glycan array binding signal (z-score),[20],-0.201
same,glycan array binding signal (z-score),[21],-0.297
same,glycan array binding signal (z-score),[22],-0.351
same,glycan array binding signal (z-score),[23],-0.362
same,glycan array binding signal (z-score),[24],-0.349
